This is a sample that favours compounds with a hit; in the whole collection about 7% have one here.
ATXN2 expr inh: Primary qHTS for Inhibitors of ATXN expression. HEK-293 ATXN2-luciferase reporter, luminescence, 24 h. Potency, µM (highest dose often 57 µM), without a hit: at the top dose activity change, negative = inhibition, actives largely listed as inhibitors. 360,000 compounds, 0.72% hits; further: potency means the concentration at half of the fitted maximal effect; on the % scale 0 is the no-effect control and ±100 the full control effect; nearly all actives have a fitted effect of over 55% in size
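qHTS (up to 57 uM final) was run with 24 h compound exposure of reporter cells at 37 °C. Each well was multiplexed: SteadyGlo luminescence measured ATXN2-luciferase expression after a fluorogenic Gly-Phe-AFC viability readout (25 uM final).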
a7 integrin act: qHTS for Activators of Integrin-Mediated Alleviation for Muscular Dystrophy; Potency, µM (top dose mostly 38.3 µM), for inactives: at the top dose activation, most hits filed as activators; 350,000 compounds, 0.064% hits; alpha7betagal myoblasts, beta-gal FDG fluorescence, 48 h; AID 624291, 2012;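 further: potency means the concentration at half of the fitted maximal effect; 100% = response of the positive control SU9516; nearly all actives have a fitted effect of over 60% in size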
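alpha7betagal+/- myoblasts (passage 13, 250/well) treated 48 h at 37C with compounds at 1:260 dilution of DMSO stock. Lysed, then beta-galactosidase activity read as FDG fluorescence (ex 480/em 540) after 30 min, with pre-read for autofluorescence.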
DRD3 agonist: qHTS of D3 Dopamine Receptor Agonist: qHTS | D3R DiscoveRx beta-arrestin cells, luminescence, 90 min | 410,000 compounds, 0.58% hits | max activation, % | AID 652048, 2013; in the data active means max activation above about 30%; further: 0% is about no effect
Target sequence (P35462 whole entry, looked up): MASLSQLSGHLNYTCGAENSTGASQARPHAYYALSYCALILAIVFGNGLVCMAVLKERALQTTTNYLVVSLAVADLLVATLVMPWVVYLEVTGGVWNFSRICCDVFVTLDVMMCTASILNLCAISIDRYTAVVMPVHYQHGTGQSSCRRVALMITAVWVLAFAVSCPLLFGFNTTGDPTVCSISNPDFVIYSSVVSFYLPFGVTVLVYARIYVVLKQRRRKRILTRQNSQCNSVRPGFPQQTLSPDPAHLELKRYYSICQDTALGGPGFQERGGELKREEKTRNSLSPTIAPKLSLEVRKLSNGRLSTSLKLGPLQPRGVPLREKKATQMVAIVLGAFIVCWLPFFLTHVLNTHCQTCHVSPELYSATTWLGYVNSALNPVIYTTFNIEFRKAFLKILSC
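Cells at 1500/well, incubated overnight, then treated with pinned compounds (dopamine as control) for 90 min at 37 degrees C. DiscoveRx reagent added for 30 - 60 minutes at room temperature; luminescence read.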
IL-1B inflam inh: qHTS for Inhibitors of Inflammasome Signaling: IL-1-beta AlphaLISA Primary Screen | activity change, % at 57.5 µM | 360,000 compounds, 4.7% hits | THP-1 LPS/ATP IL-1B secretion, AlphaLISA, 16 h; hits give low values | AID 743279, 2014; in the data active means activity change below about -50%; inconclusive means mostly about -30% to -49%; further: on the % scale 0 is the no-effect control and ±100 the full control effect
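Secreted IL-1B measured by AlphaLISA bead assay after 16 h compound exposure of THP-1 cells; compounds (final up to 57.5 uM) added 1 h before LPS (250 ng/mL) and ATP (1.25 mM) stimulation; lower signal means less secretion.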
D3 antag: qHTS of D3 Dopamine Receptor Antagonist: qHTS; D(3) dopamine receptor (Homo sapiens), P35462; D3R cells, DiscoveRx beta-arrestin luminescence, antagonist mode; hits give low values; max response, negative = inhibition, %; 360,000 compounds, 2.5% hits; AID 652054, 2013; in the data active means max response below about -50%; inconclusive means no clear call, values can overlap the other calls; further: on the % scale 0 is the no-effect control and ±100 the full control effect
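Cells expressing the human receptor were seeded at 1500 cells/well, incubated overnight at 37 degrees C in 5% CO2, then exposed to library compounds with dopamine controls for 90 minutes at 37 degrees C before luminescent detection.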
ATXN viability: Viability Counterscreen for Primary qHTS for Inhibitors of ATXN expression | S2 cells (HEK-293 line with an ATXN2-luciferase reporter) viability, CellTiter-Fluor protease fluorescence, 24 h | AID 651635, 2014 | 400,000 compounds, 0.49% hits | Potency, µM (titrated, usually from 56.7 µM), actives largely listed as cytotoxic; further: potency means the concentration at half of the fitted maximal effect; nearly all actives have a fitted effect of over 40% in size
The depositor's hits bear a star; i = inactive; ? = inconclusive; · = not tested or not shown. Unless noted, the call rests on the fitted dose curve; in most records, active means well fitted curve in the direction sought with a large enough effect; inconclusive means small, poorly fitted or top-dose-only effect, or another doubt; inactive means no such curve, though single readings can be large; an effect the other way counts as inactive or inconclusive.

SMILES	ATXN2 expr inh	a7 integrin act	DRD3 agonist	IL-1B inflam inh	D3 antag	ATXN viability
COc1cccc(O)c1CN1CCC(C(=O)Nc2ccc(-c3cccc(C)c3)cc2)CC1	?	-63%	-14	-95*	-12	i
CCOc1ccc(CNC(=O)CCc2cn(C)c3ccccc23)cc1	-13%	-8%	-10	-12	0	i
CCOC(=O)/C(=C/Nc1ccccc1)[N+](=O)[O-]	-5%	24%	-8	-1	0	i
COc1cccc(/C=N/Nc2ccc([N+](=O)[O-])cn2)c1O	8.9µM*	-39%	9	-76*	?	?
CN1CCN(c2ccccc2NC(=O)c2ccc(OCc3ccccc3)cc2)CC1	?	-35%	-9	-55*	0	i
Cc1ccc(NC(=O)CN2CCc3ccccc3C2)cc1F	1%	-4%	-36	4	-85*	i
Cc1ccc(C(=O)/C=C/c2ccc3c(c2)OCCO3)c(O)c1	64%	1%	1	-93*	2	?
Cc1cccc(NC(=O)c2ccc3c(c2)CCN3S(C)(=O)=O)c1	17%	5%	-2	-64*	-7	i
O=C(/C=C/c1cccc([N+](=O)[O-])c1)Nn1c(-c2ccccc2F)nc2ccccc2c1=O	-22%	-3%	10	0	11	i
COc1ccc(CC2=C(O)c3ccccc3C(=O)C2=O)cc1	-7%	0%	-13	14	?	i
CC(NC(=O)CCNC(=O)c1ccccc1Cl)c1ccc(-n2ccnc2)cc1 (centres undefined)	5%	6%	0	0	-59*	i
COc1ccc(F)cc1C(=O)C1CCCN(Cc2cccn2-c2ccccn2)C1 (centres undefined)	?	-64%	-26	-17	?	i
Cc1nc(SC(C)C(=O)NCC2CCCO2)c2cc(-c3ccccc3)sc2n1 (centres undefined)	-20%	?	3	-63*	12	?
O=C(Oc1cccc2cccnc12)c1ccco1	-7%	-38%	-13	34	?	i
CCCCN(C)CCNC(=O)c1cc2c(-c3ccccc3F)nn(C)c2s1	-27%	24%	-38	-97*	-95*	?
CC(C)C[C@H]1CN=C(Nc2ccccc2)N1CCc1ccc(F)cc1	-14%	-41%	-13	-15	17	i
COc1ccc(/C=C/C(=O)NCc2cn(C)nc2C)cc1COc1ccc(Br)cc1	-15%	10%	-31	?	?	i
COc1cccc(OCC(O)CN2CCc3ccccc3C2)c1 (centres undefined)	-8%	-10%	-14	0	-91*	i
CN(CCOc1ccc(F)cc1)Cc1ccccc1	-5%	-8%	-15	-3	-69*	i
Cn1c(Cn2c(=O)sc3ccccc32)nnc1SCC(=O)NCC1CCCO1 (centres undefined)	-1%	7%	4	1	1	i
CC(C)N(CCO)Cc1nc(N2CCOCC2)c2cc(Cl)ccc2n1	·	·	·	·	·	i
COc1ccc(NC(=O)Cn2nnc(-c3ccccc3F)n2)cc1Cl	-12%	-14%	-3	17	1	i
CC(=O)N1CCOc2cc(S(=O)(=O)NC(C)c3ccccc3)c(Cl)cc21 (centres undefined)	-11%	26%	-15	-25	-61*	i
CCOc1ccc(S(=O)(=O)Nc2cc(SCC(=O)O)c(O)c3ccccc23)cc1	·	-4%	-16	94	-51*	?
CCOc1ccc(-c2nc(CSCC(=O)NCc3ccc(Cl)cc3)c(C)o2)cc1	?	·	32*	·	·	?
COC(=O)c1ccc(NCc2cc(O)ccc2O)cc1O	?	-54%	0	-104*	-22	·
O=C(O)/C(=C\c1ccco1)NC(=O)c1cccc2ccccc12	-4%	13%	-14	-6	20	i

Compound activity deposited in PubChem by National Center for Advancing Translational Sciences (NCATS).
